Results reported in PubChem BioAssay (NCATS).
Results filed as inconclusive are left out. Entries that show only a call come without a potency. Calls of active or inactive are those of the source. Unless noted, calls come from the whole dose curve.

Experiments:
[1] = Primary qHTS to identify inhibitors of SARS-CoV-2 cell entry (AID 1645846); conditions: activity change, negative = inhibition: at 57.1 µM (top of the series) unless noted; note: nearly all actives have a fitted effect of over 45% in size
Method in brief: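 Inhibition of spike-mediated entry was scored in human ACE2-transfected Expi293F cells. Particles were MLV-pseudotyped with Wuhan-Hu-1 S carrying a 19-aa C-terminal deletion; signal was luciferase after two days, scaled between spike PP and fusion-protein-free PP.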

CRL-7250 = normal cell line; assay: qHTS assay to identify novel small-molecules to repurpose for Merkel cell carcinoma treatment (AID 1296009; active = well fitted inhibition curve with a large enough effect; note: nearly all actives have a fitted effect of over 60% in size); conditions: MCC and control cell lines, CellTiter-Glo viability, 72 h; series mostly up to 92 µM
Method in brief: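 72 hr, 37 degree celsius; NPC 8-pt / MIPE 11-pt dose response; compound pinned in DMSO; CellTiter-Glo, 10 min RT, luminescence; normalized to no-cell and DMSO controls.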

[2] = Cytotoxicity counterscreen for inhibitors of SARS-CoV-2 cell entry (AID 1645845); note: nearly all actives have a fitted effect of over 50% in size
Method in brief: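 48 h compound treatment (after 1 h preincubation), HEK293-ACE2 cells, 37 C/5% CO2; ATP luminescence endpoint; normalized to cell wells and media blanks.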

SMILES: Cc1cccc(-c2[nH]c(CNc3ccccc3F)nc2-c2ccc3ncnn3c2)n1
- activity change, negative = inhibition [1]: -32.1%
- Potency (CRL-7250): inactive

SMILES: CCS(=O)(=O)N1CCC([C@@H](C)n2c(C)c(C(=O)NCc3c(OC)cc(C)[nH]c3=O)c3ccccc32)CC1
- Potency [2]: inactive
- Potency [1]: inactive
- Potency (CRL-7250): inactive

SMILES: CCC(CC)CC1(C(=O)Nc2ccccc2SC(=O)C(C)C)CCCCC1
- Potency [2]: inactive
- activity change, negative = inhibition [1]: -15.2%
- Potency (CRL-7250): inactive

SMILES: Cc1c(-c2ccnn2C)cc(C(=O)NCc2ccc(S(C)(=O)=O)cn2)c(=O)n1-c1cccc(C(F)(F)F)c1
- Potency [2]: inactive
- Potency [1]: inactive
- Potency (CRL-7250): inactive

SMILES: CCN(c1cc(C#CCN2CCOCC2)cc(C(=O)NCc2c(C)cc(C)[nH]c2=O)c1C)C1CCC(N(C)CCOC)CC1 (configuration not stated)
- Potency [2]: inactive
- Potency [1]: inactive
- Potency (CRL-7250): inactive

SMILES: Cc1nn(C)c2c1C(c1ccc(C(F)(F)F)cc1)C(C#N)=C(N)O2 (configuration not stated)
- Potency [2]: inactive
- Potency [1]: inactive
- Potency (CRL-7250): inactive

SMILES: Cc1cccc(Oc2cnc(=O)[nH]c2)c1
- Potency [2]: inactive
- activity change, negative = inhibition [1]: -20%
- Potency (CRL-7250): inactive

SMILES: CCNCc1nc2c(N)nc3ccccc3c2n1CC(C)(C)O
- activity change, negative = inhibition [1]: -33.4%
- Potency (CRL-7250): inactive
